This is an account of results in PubChem BioAssay (NCI).

About 83,000 compounds went through this panel and 20% of them were active in at least one assay; those are over-represented in the sample as a whole.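 Single-dose data. Exposure time 48 hours. Values below 10 considered active.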 The source made the active and inactive calls.

In this assay the test system is KM12 colon. Kind of assay: NCI-60 one-dose screen, 48 h (100 = growth as untreated, 0 = no growth, -100 = all killed). As to conditions: 10 µM unless noted. On the procedure: Growth inhibition of the KM12 human tumor cell line is measured as a screen for anti-cancer activity. Cells are grown in 96 well plates and exposed to the test compound for 48 hours. Compounds are tested at a single concentration, which is 10^-5 M for most compounds. The reported endpoint is percent growth (GI% or GIPRCNT), where numbers from 0 - 100% represent growth inhibition, and numbers from -100% - 0 represent cell death. For example, a value of 40 represents 60% growth inhibition. A value of 0 means no net growth occurred over the course of the experiment. A value of -40 indicates 40% of cells at the beginning of the experiment died by the end of the experiment. A value of -100 means all cells are dead at the end of the experiment.
NCI-60 Human Tumor Cell Lines Screen was performed using the standard one-dose NCI protocol, which is described in more detail at https://dtp.cancer.gov/discovery_development/nci-60/default.htm.
Compounds with GIPRCNT values below 10 were considered active. Activity score was based on GIPRCNT using the following formula: […]
Score is 0 for GIPRCNT values of 100 or above, 50 for GIPRCNT values of 0, and 100 for GIPRCNT values of -100.
On to `CCC(=O)c1c(C)[nH]c(C)c1C`, for which the growth was 102% (inactive).

Regarding `COC1=C(Br)C(=O)C(OC)=C(Br)C1=O`, the growth is 101% (inactive).

Regarding `Fc1ccc(Nc2nnc(-c3ccc(Cl)cc3)o2)cc1`, the growth is 97.8% (inactive).

For the compound `O=S(=O)(NCCNc1cc(-c2cn(-c3ccccc3)nc2-c2cccc(O)c2)ccn1)c1ccc(F)cc1`, the growth is 11.3% (inactive).

On to `Cc1nc([P+](c2ccccc2)(c2ccccc2)c2ccccc2)c(Sc2sc(-c3ccccc3)nc2[P+](c2ccccc2)(c2ccccc2)c2ccccc2)o1`, for which the growth was -0.528% (active).

In the case of `COC(=O)[C@]12CC[C@@H](C)[C@H](C)[C@@H]1C1=CC[C@@H]3[C@@]4(C)C[C@@H](OC(C)=O)[C@H](O)[C@@](C)(COC(C)=O)[C@@H]4[C@H](O)C[C@@]3(C)[C@]1(C)CC2`, the growth was -75.4% (active).

For `C=C1C(=O)O[C@H]2[C@H]1CC/C(Cn1cc(-c3ccc(F)cc3)nn1)=C\CC[C@@]1(C)O[C@@H]21`, the growth was 54.6% (inactive).

Regarding `O=Cc1nc2ccccc2[nH]1`, the growth was 99.8% (inactive).

As for `COc1ccc2[nH]cc(-c3nc(-c4c[nH]c5ncccc45)cs3)c2c1`, the growth is 25.3% (inactive).

As to `O=C(NC(Cc1cn(Cc2ccccc2)cn1)C(=O)O)OCC1c2ccccc2-c2ccccc21` (stereo not given), the growth was 101% (inactive).

In the case of `C#Cc1cc2c(N)c(C(=O)c3cc(OC)c(OC)c(OC)c3)[nH]c2cc1OC`, the growth was 31.5% (inactive).

Consider `CCC1C(=O)COC1=O` (stereo not given), for which the growth was 101% (inactive).

With `COc1ccc(C2NC(=O)Nc3ccccc32)c(OC)c1` (stereo not given), the growth was 110% (inactive).

In the case of `C/C(=N\Nc1ccc2ccccc2n1)c1ccccn1`, the growth is 6.76% (active).

Take `CSc1ccc(N(C)c2nc(C)nc3c2CCC3)cc1`: the growth was 8.57% (active).

Regarding `CC(C)(C)c1[nH]nc2c1C(c1cc3ccccc3[nH]c1=O)Nc1cc(C(=O)OCc3ccccc3)ccc1N2` (stereo not given), the growth was 31% (inactive).

On to `COC(=O)CCCCCn1c2ccccc2c2c3c(c4c5ccccc5[nH]c4c21)C(=O)N(O)C3=O`, for which the growth is 46.5% (inactive).

Regarding `C=C(C)[C@@H]1CC[C@]2(c3nnc(-c4ccncc4)o3)CC[C@]3(C)[C@H](CC[C@@H]4[C@@]5(C)CCC(=O)NC(C)(C)[C@@H]5CC[C@]43C)[C@@H]12`, the growth is 98.9% (inactive).

Consider `COc1cc2c3c(c4c5ccccc5[nH]c4c2c(OC)c1OC)C(=O)N(O)C3=O`, for which the growth is 53.7% (inactive).

Consider `O=C1CNCCN1`, for which the growth is 110% (inactive).

In the case of `CNC(=O)c1cc(Oc2ccc3nc(NC(=O)Nc4ccc(Cl)cc4)sc3c2)ccn1`, the growth is 70% (inactive).

As to `Cc1ccc(-c2nc3ccc(Cl)cc3c(=O)n2N2C(=O)CSC2c2ccccc2Cl)cc1` (stereo not given), the growth is 82.3% (inactive).

As to `CN1CCN(CC#CCn2c3c(c4ccccc42)C[C@]2(C)[C@H]4CC[C@@H]5[C@H]6[C@H]7OC(=O)[C@@]6(CCC7(C)C)CC[C@@]5(C)[C@]4(C)CC[C@H]2C3(C)C)CC1`, the growth was 93.7% (inactive).

As for `COc1cnc2c(c1)C(=O)c1c-2n(CCCNC2=NCCS2)c(=O)c2cc([N+](=O)[O-])ccc12`, the growth is -43.9% (active).

As to `N#CC1=C(N)Oc2ccc3ccccc3c2C1c1ccccc1` (stereo not given), the growth is 24.5% (inactive).

`Cc1ccc(N(CC(=O)Nc2ccc(S(=O)(=O)NC3CCN(C)CC3)cc2)S(=O)(=O)c2ccc(Cl)cc2)cc1`: the growth was 61.2% (inactive).

Take `COc1ccc(O)c(-c2cc(-c3ccc(Cl)cc3)c(C#N)c(=O)[nH]2)c1`: the growth was 57.6% (inactive).

As for `C/C(=N\Nc1cc(C)c2cc(C)ccc2n1)c1ccccn1`, the growth was -46.9% (active).

`O=C(c1ccccc1)C(CN1CCOCC1)c1ccccc1` (stereo not given): the growth was 20.8% (inactive).

For the compound `Cc1cc(N2CCN(C)CC2)nc(N(CCNc2ccnc3cc(Cl)ccc23)Cc2ccco2)n1`, the growth is 34.2% (inactive).

As to `COc1cc2c(cc1OC)C(=O)/C(=C/c1cc(-c3ccc4c(c3)OCO4)n[nH]1)C2`, the growth is -82.3% (active).

For `CCCCC(=O)OC1CCCCC1C` (stereo not given), the growth was 99.2% (inactive).

On to `N#CCCCCCn1c2ccccc2c2c3c(c4c5ccccc5n(CCCCCC#N)c4c21)C(=O)N(O)C3=O`, for which the growth is 71.8% (inactive).

Consider `Cc1nn(-c2ccc(Cl)cc2)c(=O)n1CCn1cnc2ccccc21`, for which the growth was 121% (inactive).

As for `O=[N+]([O-])c1cccc(/C=N\Nc2ccccc2)c1`, the growth is 38.8% (inactive).

Regarding `CC(C)=CCC[C@](C)(O)[C@H]1CC[C@]2(C)[C@@H]1CC[C@@H]1[C@@]3(C)C/C(=C/c4ccc(Br)cc4)C(=O)C(C)(C)[C@@H]3CC[C@]12C`, the growth is 94.9% (inactive).

For `CC(=O)O[C@H]1CC[C@@]2(C)[C@@H](CC[C@@H]3[C@@H]2CC(=O)[C@@]2(C)[C@H]3C[C@@H](C3CCCC3=O)[C@@H]2C(C)=O)C1` (stereo not given in full), the growth was 106% (inactive).

Turning to `CCc1ccccc1NC(=O)c1sc2nc3c(cc2c1N)CCCC3`, the growth was 27.9% (inactive).

Turning to `Cc1ccc(-c2nc([P+](c3ccccc3)(c3ccccc3)c3ccccc3)c(N3CCOCC3)o2)cc1`, the growth is -22.4% (active).

In the case of `CCN1CCN(C(=O)[C@]23CCC(C)(C)C[C@H]2C2=CC[C@@H]4[C@@]5(C)CC/C(=N/O)C(C)(C)[C@@H]5CC[C@@]4(C)[C@]2(C)CC3)CC1`, the growth was 72.1% (inactive).
